The target of this experiment is Eukaryotic translation initiation factor 4H (Homo sapiens) (UniProt Q15056). Put plainly: human eIF4H binding inhibitors, primary screen, translation initiation inhibitor project, biochemical, uHTS, fluorescence polarization (AID 2012).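 Further: calls also rest on retests at 20 µM and on dose response follow-up.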 The conditions noted are these: eIF4H fluorescence polarization binding assay, stronger effect = higher value.

Hit rate of the full screen: of about 290,000 compounds, about 2,700 (0.93%) were called active. How the calls were made is not given here. The full list was thinned out, with actives kept by preference.

For the compound `COC(=O)c1cnn2c(C(F)(F)F)cc(-c3ccco3)nc12`, the inhibition (at 35 µM) is -0.4% (inactive). Still for that read-out and setting: in the case of `Cc1cccc(N=C2NC(=O)/C(=C/c3cn(C)c4ccccc34)S2)c1` it was 2.5% (inactive); in that of `CCOC(=O)C(Cc1ccccc1)NC(=O)CCC(=O)c1ccc(OC)cc1` (centres undefined), -3.3% (inactive); in that of `O=C(NCc1ccccc1Cl)C1CCN(S(=O)(=O)c2cccc3nonc23)CC1`, 9.7% (inactive).

With `Cc1c(C)c(C)c2[nH]c(=S)[nH]c2c1C`, for the setting “at 35 µM”, the inhibition is -4.2% (inactive). As for `Clc1ccccc1CSc1nnc(-c2ccco2)c(-c2ccco2)n1`, the inhibition runs as follows: (at 35 µM) 96.6% (active); (confirmation average, at 20 µM) 94.4%.

For the compound `CS(=O)(=O)C1=NN2C(=N)/C(=C\c3ccc(OCCOc4ccccc4)cc3)C(=O)N=C2S1`, the inhibition (at 35 µM) is 16.1% (inactive). Still for that read-out and setting: to `CSc1ncc(C(=O)NCCCc2ccccc2)c(C)n1` belongs -7.3% (inactive); to `C=CCn1c(=O)c(C(=O)Nc2ncccc2O)c(O)c2ccccc21`, 22% (inactive). In the case of `Cc1ccc(NC(=O)c2cccnc2C(=O)Nc2ccc(C)cc2)cc1`, the inhibition by setting is: (at 35 µM) 4% (active); (confirmation average, at 20 µM) 65.7%. On the same counts, the results for `Cc1cc(C)c2c3c(sc2n1)C(c1ccccc1)C(C#N)=C(N)O3` (centres undefined) are 1% (inactive) and 28.6%.

Turning to `O=c1ccn(Cc2ccccc2Cl)cc1`, for the setting “at 35 µM”, the inhibition was -2.8% (inactive). `O=C(/C=C/Sc1ncn[nH]1)c1ccc(Cl)cc1`: the inhibition by setting is: (at 35 µM) 60.7% (active); (confirmation average, at 20 µM) 65.7%.

For `CCOc1cnc(C(=O)NNC(=O)c2ccccc2Br)o1`, the inhibition is, setting by setting: (at 35 µM) 85.7% (active); (confirmation average, at 20 µM) 95%. As to `COc1ccccc1OCc1ccc(C(=O)N2CCN(C)CC2)o1`, the inhibition (at 35 µM) was 0.9% (inactive). For `COc1ccccc1N1CCN(S(=O)(=O)c2ccc(Cl)cc2)CC1`, for the setting “at 35 µM”, the inhibition was -8.3% (inactive).

Turning to `CCN(CC)C(=O)CSC(Nc1cccc(F)c1)=C(C#N)C#N`, the inhibition is, setting by setting: (at 35 µM) 63% (active); (confirmation average, at 20 µM) 56.7%. As for `C#CCOc1ccccc1/C=C1/C(=O)ON=C1C`, the inhibition (at 35 µM) was -20.1% (inactive).

Turning to `CC(Sc1nc(-c2ccccc2)cc(C(F)(F)F)n1)C(=O)Nc1ccc2c(c1)OCO2` (centres undefined), under “at 35 µM”, the inhibition is 4.8% (inactive). As for `O=C(c1ccc(Br)o1)N(c1ccccn1)C1CCCCC1`, the inhibition (at 35 µM) is 55.5% (active) and the inhibition (confirmation average, at 20 µM) came out at 99.6%.

Take `COc1ccc(OC)c(S(=O)(=O)n2c([N+](=O)[O-])cnc2C)c1`: the inhibition (at 35 µM) is -9.3% (inactive). With `O=[N+]([O-])c1cc(Cl)cc(/C=N/NC(=S)Nc2cc(S(=O)(=O)N3CCOCC3)ccc2Cl)c1O`, under “at 35 µM”, the inhibition was 89.6% (active). Regarding `CSc1nnc(SCc2nc3sc(C(=O)O)c(C)c3c(=O)[nH]2)s1`, the inhibition (at 35 µM) is 86.3% (active). As for `CCN(CC)CCOc1ccc2c(c1)C(=NNC(=O)c1ccccn1)c1cc(OCCN(CC)CC)ccc1-2`, the inhibition was -3% (active) (at 35 µM) and 83.6% (confirmation average, at 20 µM). Turning to `Cc1ccc(C2Nc3cccc4cccc(c34)N2)cc1`, for the setting “at 35 µM”, the inhibition is 41% (inactive). Regarding `CN1/C(=C\C(=O)c2cccnc2Cl)C(C)(C)c2ccccc21`, the inhibition (at 35 µM) was -6.3% (inactive). On to `CCc1ccc(Nc2ncc3c(n2)CC(c2ccco2)CC3=O)cc1` (centres undefined), for which the inhibition (at 35 µM) is -4% (inactive).

`CCOc1ccc(N(CC(=O)NCCOc2ccccc2OC)S(=O)(=O)c2ccccc2)cc1`: the inhibition (at 35 µM) is -3.8% (inactive). As for `O=C(Nc1ccccc1)C1CCN(C(=O)c2ccc(Br)cc2)CC1`, the inhibition (at 35 µM) was -11% (inactive). On to `Cc1ccc(NC(=O)/C(=C\c2ccccc2)NC(=O)c2ccco2)cc1`, for which the inhibition (at 35 µM) is 3.5% (inactive). `O=S(=O)(c1ccc(F)cc1)N1CC=C(c2ccccc2)CC1`: the inhibition (at 35 µM) was -1.4% (inactive). Regarding `N[C@@H](Cc1ccccc1)C(=O)N1CCC(C(=O)NCC(=O)Nc2ccc(F)cc2)CC1`, the inhibition (at 35 µM) was 20% (inactive). On to `CC1=C(C(=O)Nc2ccccc2)C(c2ccco2)C(C#N)=C(SCC(N)=O)N1` (centres undefined), for which the inhibition (at 35 µM) was 10.9% (inactive).

For the compound `C=CCn1c(SCc2csc(C)n2)nc2scc(-c3ccc(C)o3)c2c1=O`, the inhibition (at 35 µM) is 4.9% (inactive). Turning to `CC1CN(C(=O)CCC(=O)NCCCN2CCC(Cc3ccccc3)CC2)c2cc(Cl)ccc2O1` (centres undefined), where the note is “at 35 µM”, the inhibition was 6% (inactive). Still for that read-out and setting: to `O=C(NCC(=O)N1CCN(c2ccccc2O)CC1)c1ccc2ccccc2c1` belongs 6% (inactive); to `Cc1cc(=O)oc(C)c1C(=O)Nc1cnc2ccccc2c1`, 78.6% (active). As for `CN(Cc1ccccc1)CC(O)COc1ccc(CNCc2cc3ccccc3s2)cc1` (centres undefined), the inhibition (at 35 µM) is -2% (inactive).

On to `Cc1cc(C)cc(OCC(=O)NNC(=O)CCN2C(=O)c3ccccc3C2=O)c1`, for which the inhibition (at 35 µM) is 2.3% (active) and the inhibition (confirmation average, at 20 µM) is 87.4%. As for `O=C(N/N=C/c1cc(Cl)cc([N+](=O)[O-])c1O)C(O)(c1ccccc1)c1ccccc1`, the inhibition (at 35 µM) was 1.2% (inactive). Same read-out and setting: to `COc1ccccc1CNC(=O)COc1ccc(C)nc1[N+](=O)[O-]` belongs -3.5% (inactive).

For the compound `NS(=O)(=O)c1ccc(CCNC(=O)Nc2ccc(Cl)cc2)cc1`, the inhibition (at 35 µM) is -4.8% (inactive).

As to `CSc1nc(-c2ccco2)nn1C(=O)CCc1ccccc1`, the inhibition (at 35 µM) was -7.7% (inactive). For the compound `O=C(O)CCn1c(Cc2ccccc2)nc2ccccc21`, the inhibition (at 35 µM) is 0.7% (inactive).

Consider `CCCCc1ccc(NC(=O)NCc2cccnc2)cc1`, for which, under “at 35 µM”, the inhibition was -1.5% (inactive). In the case of `Cc1cc(C(=O)CSc2nc(N)cc(=O)[nH]2)c(C)n1Cc1ccco1`, the inhibition (at 35 µM) is 43.2% (inactive). Take `CCCCCCc1cc2cc(-c3nnc(-c4ccccc4)o3)c(=O)oc2cc1O`: the inhibition (at 35 µM) is 70.4% (active). Take `COC(=O)c1ccc(C(=O)NC2CC(C)(C)Cc3c2cnn3-c2ccc(F)cc2)nc1` (centres undefined): the inhibition (at 35 µM) was -3.4% (inactive). In the case of `Cc1cc(=O)[nH]c(=S)[nH]1`, the inhibition (at 35 µM) was 2.4% (inactive). In the case of `CCn1c(=O)c2ccccc2n(CC(=O)N2CCCc3ccccc32)c1=O`, for the setting “at 35 µM”, the inhibition is -6.1% (inactive). Same read-out and setting: to `CC(=O)Nc1ccc(NC(=O)c2sc3nc4c(c(-c5ccc(C)cc5)c3c2N)CCC4)cc1` belongs -0.5% (inactive).

With `Cn1cccc1/C=N/NC(=O)CNc1cccc2ccccc12`, the inhibition (at 35 µM) was -6.2% (inactive). For the compound `CCCc1cc(=O)n2[nH]c(C)c(-c3ccc(Cl)cc3)c2n1`, the inhibition (at 35 µM) was 11.3% (inactive).

Take `CCOc1ccc(N(C)Cc2cc(=O)oc3ccc(OC)cc23)cc1`: under “at 35 µM”, the inhibition was 4.8% (inactive).

On to `CCOc1ccc(C(=O)Nc2c3c(nn2-c2ccccc2)CS(=O)(=O)C3)cc1`, for which the inhibition (at 35 µM) was -1.2% (inactive). As for `Cc1cc(S(=O)(=O)N2CCOCC2)ccc1OCC(=O)N1CCOCC1`, the inhibition (at 35 µM) was -9.8% (inactive). As to `O=C(CCCN1C(=O)/C(=C/c2ccco2)SC1=S)Nc1ccccc1`, the inhibition is 77.4% (inactive) (at 35 µM) and 3.8% (confirmation average, at 20 µM). On to `COc1ccc(NS(=O)(=O)c2cc(NC(=O)/C=C/c3cc(OC)c(OC)c(OC)c3)ccc2N2CCCCC2)cc1`, for which the inhibition (at 35 µM) is -7.6% (inactive). Regarding `CC(C)OC(=O)c1ccc(COc2ccc3ccc(=O)oc3c2)o1`, the inhibition (at 35 µM) is 1.1% (inactive).

(Values after PubChem BioAssay AID2012 (Sanford-Burnham Center for Chemical Genomics, 2009).)
